Laboratory results: ChEMBL document CHEMBL4513216, “Probing the Open Global Health Chemical Diversity Library for Multistage-Active Starting Points for Next-Generation Antimalarials” (ACS Infect Dis, 2020)
Hit rate of the full screen: of about 69,000 compounds, about 8,600 (12%) showed an effect of 50% or more. This excerpt belongs to a sample that is enriched for strong results.

Test system: Plasmodium berghei
Assay: Screen against P. berghei liver stage (PbLuc), transformed with Luciferase, at 10uM
Format: functional, HepG2
Conditions: tested at 10 uM

Row | SMILES | INHIBITION [%]
1 | Cc1ccc(-c2nc(CC(=O)N3CCCC(NC(=O)C(C)C)C3)cs2)o1 (stereo not drawn) | 51.7
2 | CSCC(CCO)NC(=O)Nc1cccc(Br)c1C (stereo not drawn) | 36.8
3 | COc1ccc(CCNC(=O)NC2CCCC2)cc1OC | -24.9
4 | CCSc1ccccc1C(=O)N(CCOC)Cc1ccoc1 | 25.1
5 | Cc1nccc(N2CCN(C3CCOCC3)CC(C(=O)N(C)C)C2)n1 (stereo not drawn) | 25.8
6 | CS(=O)(=O)c1cc(Cl)cnc1C1CCCN(C(=O)C2CCOCC2)C1 (stereo not drawn) | 30.65
7 | Cn1ccc2cc(C(=O)Nc3nc[nH]n3)ccc21 | 11.6
8 | CCS(=O)(=O)N1CC[C@H]2O[C@H](c3nc(C)no3)CC[C@H]21 | 18.2
9 | CCc1ccc(CN2CCNC(C(=O)N3CCN(C)CC3)C2)nc1 (stereo not drawn) | -14.1
10 | CC(=O)N1CCN(C(=O)c2ccc(Sc3ccccn3)cc2)CC1 | 14.4
11 | COc1ccc(-c2nnc(SC(C)C(=O)NC3CC3)[nH]2)c(OC)c1 (stereo not drawn) | 37.1
12 | CN1CCN(C[C@@H]2OC[C@H]3CN(Cc4ccsc4)CC[C@H]32)CC1 | -13.3
13 | CCOc1ccc(NC(C)=O)cc1S(=O)(=O)Nc1ccon1 | 7.83
14 | O=C1c2cccnc2OC(CN2CCOCC2)CN1Cc1cccs1 (stereo not drawn) | 15.4
15 | O=C(c1ccc(-n2cnnc2)nc1)N1CCCC(O)(CO)CC1 (stereo not drawn) | 8.38
16 | O=C1O[C@@H]2CN(c3ncccn3)C[C@@H]2N1CCCc1ccc(F)cc1 | 83.8
17 | O=C1N(CCC2CCCCC2)CCCC1(O)CNCCc1ccccc1 (stereo not drawn) | 56.9
18 | CCOc1ccc(CNC(C)c2c(C)nn(C)c2C)cc1 (stereo not drawn) | -88.5
19 | Cc1nccc(NCc2cc3n(n2)CCCN(C(=O)C2CCC2)C3)n1 | 21.1
20 | O=C(N[C@H]1CN(c2nc(CO)cs2)C[C@@H]1C1CC1)C1CCCCC1 | 50.4
21 | O=C(CN1CCN(CC(O)C2CC2)CC1)NCc1ccc(F)cc1 (stereo not drawn) | 1.58
22 | Cc1nc(N2CCN(C(=O)c3ccncc3)CC2)c2c(n1)c(C)nn2C | 33.3

Row | SMILES | INHIBITION [%]
23 | Cc1ccc(CN2CCOC3(COCCN(Cc4ccncc4)C3)C2)o1 (stereo not drawn) | 14
24 | CCCOc1c(CNC2CCSC2)cccc1OC (stereo not drawn) | 4.87
25 | O=C(CN1C[C@@H]2CC[C@H]1CN(Cc1ccccn1)C2)Nc1ccccc1 | 43.7
26 | Cc1ccc(CN2CCC3(CC(=O)N(c4ccc5c(c4)OCO5)C3)C2)o1 (stereo not drawn) | 69.5
27 | c1ccc(CN2CCc3ncnc(C4CCOC4)c3CC2)nc1 (stereo not drawn) | 33
28 | CCN1CCC(NC(=O)CN2CCCC2Cn2nc(C)nc2C)CC1 (stereo not drawn) | 31.2
29 | CC(O)CN1CCC(CNCc2ccccc2C(F)(F)F)CC1 (stereo not drawn) | 0.24
30 | CC(CCc1cccc(F)c1)NC(=O)NCc1ncnn1C (stereo not drawn) | 56.4
31 | O=C1CC2(CCCNC2)C(=O)N1Cc1ccccc1 (stereo not drawn) | 27.4
32 | COCCN(Cc1sccc1C)C(=O)c1c(O)cccc1F | -15.6
33 | Nc1nc2nc(C3CCCN(C(=O)c4cncs4)C3)ccc2s1 (stereo not drawn) | 18.3
34 | CO[C@@H]1CC[C@H]2[C@H]1OCCN2CCOCc1ccccc1 | 4.98
35 | CC(C)C1CN(C(=O)c2cccs2)CCS1 (stereo not drawn) | 29.5
36 | CCN(CC)Cc1cc(C(=O)N2CCC3(CC2)NCCNC3=O)c(C)o1 | 12.4
37 | CNC(=O)COC1COC2(CCN(c3cnccn3)CC2)C1 (stereo not drawn) | 36.4
38 | O=C(Cc1csc(-c2ccccc2F)n1)NCc1cccc(C(=O)O)c1 | 0.29
39 | COc1ccc(C(=O)C2CCCN(Cc3cnn(C)c3C)C2)c(OC)c1 (stereo not drawn) | 14.3
40 | Cc1nc(C(C)NC(=O)c2cn(Cc3ccc(Cl)cc3)nn2)n[nH]1 (stereo not drawn) | 39.9
41 | COc1ccc(-c2n[nH]c(C)c2CC(=O)NCC2CCOCC2)cc1 | 51.9
42 | CCOC(=O)CN1CC(c2nc(-c3ccsc3)no2)C1 | 9.96
43 | N#Cc1ccc(S(=O)(=O)NC(=O)COc2ccc3c(c2)CCC3)cc1 | 29.25
44 | CC(C(=O)Nc1cccc(N2CCCCC2)c1)n1cncn1 (stereo not drawn) | 70.7

Row | SMILES | INHIBITION [%]
45 | Cc1n[nH]c(-c2ccc(NC(=O)C(C)N3CCN(C)CC3)cc2)n1 (stereo not drawn) | -27.4
46 | CNc1snc(C)c1C(=O)N1CCCC(n2nc(C)cc2C)C1 (stereo not drawn) | 32.8
47 | CN(C)C(=O)CN1C[C@H]2CC[C@@H](C1)N(Cc1ccc(Cl)cc1Cl)C2 | 19.1
48 | Cc1nc(C)c(CC(=O)Nc2nnc(C)s2)c(=O)[nH]1 | 20.1
49 | CC[C@@H](Cn1ncc2ccccc2c1=O)NC(=O)c1cnc(C)cn1 | -20.6
50 | CN1C(=O)CO[C@H]2CN(C(=O)c3ccc4c(c3)CCCC4)C[C@@H]21 | -3
51 | CCn1nc(C)cc1C(=O)N1CCC(Nc2ccc(C)nn2)CC1 | 57.7
52 | Cc1nc(C)n(C2CCCN(C(=O)c3ccc(O)nc3)C2)n1 (stereo not drawn) | 16.1
53 | OCC1(NCc2cnc(-c3ccsc3)s2)CCOCC1 | -11.7
54 | N#CCCN(Cc1cccnc1)C(=O)c1ccc(-n2cnnn2)cc1 | 18.6
55 | Cc1nc(C)n(CC2CCCN2Cc2nc(C)c3ccccc3n2)n1 (stereo not drawn) | 17.4
56 | Cc1nnc(SCc2cccc(F)c2)n1CC(N)=O | 20.9
57 | CN1CCN(C)C(CNC(=O)N(C)Cc2ccccc2Cl)C1 (stereo not drawn) | 17.1
58 | CCc1cnc(C)nc1NC1CC(=O)N(CC2CCCCC2)C1 (stereo not drawn) | -20.8
59 | Cc1nc(C(=O)N2CCOC(Cc3ccc(F)cc3)C2)co1 (stereo not drawn) | -23.4
60 | c1cnn(CC2CN(Cc3csc(C4CCCCC4)n3)CCO2)c1 (stereo not drawn) | 64.8
61 | COCCNC(=O)c1cc2c(s1)CCN2S(C)(=O)=O | 6.55
62 | COc1ncnc(N)c1CNCc1ccccc1-n1cccn1 | 30.9
63 | O=C(NCc1ccccc1)c1nc2c(o1)CN(C(=O)c1cccnc1)C2 | 53.2
64 | Cc1cc2c(=O)n(CCSc3cnn[nH]3)cnc2s1 | 36.7
65 | Cc1cccc(C(=O)N2CCN(CCOC(C)C)CC2)n1 | -49.3
66 | Cc1nccn1C1CCCN(C(=O)c2cnn(C)c2C2CC2)C1 (stereo not drawn) | -3.58

Row | SMILES | INHIBITION [%]
67 | Cc1noc(C)c1CN(C)Cn1c(=O)oc2ccccc21 | 50.4
68 | COCCOCC(=O)Nc1ccc(C)cc1F | -29.2
69 | COc1cccc(CN2CCC3(CC2)CCN(c2ncc(F)cn2)C3)c1 | 40.8
70 | Cc1ccc(N2CCc3ncnc(N(C)C)c3CC2)nn1 | 8.6
71 | CC(C)CCN1CCN(C(=O)c2cnccn2)CC1 | 25
72 | N#Cc1ccc(CN(CC(N)=O)Cc2cccc(F)c2)cc1 | 17.1
73 | Cc1ccn(-c2ccccc2NCc2cscn2)n1 | 52.4
74 | O=C(N1CCOCC1)N1CCN(c2ccnc3ccsc23)CC1 | 5.76
75 | COc1cc(CNCc2ccnc(N3CCCCC3)c2)cc(OC)c1 | 80.9
76 | CC(=O)N(C)CCCc1cc(-c2ccccc2)no1 | 24.75
77 | CC(C)n1ccnc1C1CCN(Cc2ccc(C(F)(F)F)c(F)c2)CC1 | 42.5
78 | COc1ccc(C)cc1-c1[nH]c2ccccc2c1C(=O)O | 3.52
79 | CCCN1CCC(c2nc3ccc(NCc4cccnc4)cn3n2)CC1 | 52.1
80 | CNC(=O)CN1CC[C@H]2CN(C(=O)c3cc[nH]n3)C[C@H]2C1 | 41.1
81 | COc1ccc2c(c1)CC(NCc1cccc(CO)c1)CC2 (stereo not drawn) | 47.1
82 | CCc1noc(CN(CC(=O)N2CCCCC2)c2ccc(C)cc2)n1 | 50.1
83 | CCOc1nnc(CN2CCN(CCOC)CC2)s1 | 53.4
84 | c1ccc(N2CCC(OCC3CCCCO3)CC2)nc1 (stereo not drawn) | 62.9
85 | CN1CCN(C(=O)C2CCCN(c3cccnn3)C2)CC1 (stereo not drawn) | 42.4
86 | Cc1cccc2c1OCCCC2NCc1nnc2n1CCCCC2 (stereo not drawn) | 86.8
87 | Cc1cccc(C(=O)NC(C(=O)NCc2ccc(O)nc2)C(C)C)c1 (stereo not drawn) | 28.7
88 | O=C(NC1CC1)N1Cc2[nH]nc(COc3cccnc3)c2C1 | -4.02

Row | SMILES | INHIBITION [%]
89 | O=C1OC2(CCNCC2)CN1CC(=O)N1CCCC1c1ccco1 (stereo not drawn) | 16.8
90 | COc1ccc(OC)c(C2CCN(C(=O)C3CCOCC3)C2)c1 (stereo not drawn) | 50.1
91 | O=C(NCC1(Sc2ccccc2)CC1)c1c[nH]nn1 | 20.8
92 | Cc1cccnc1NC(=O)c1ccc(F)c(S(=O)(=O)N2CCC2)c1 | 13.3
93 | COc1ccnc(N(C)Cc2ccccc2OC(F)(F)F)n1 | 15.2
94 | COCCn1ccc(=O)c(OCC(=O)Nc2ccccc2)c1C | -93.2
95 | CCN1CC(COC(=O)c2cc(Br)ccc2F)CC1=O (stereo not drawn) | 8.4
96 | Cc1ccc(-n2cccn2)cc1S(=O)(=O)N1C[C@H]2CC[C@@H](C1)N(C)C2 | 48.1
97 | CNC(=O)c1cnc(C=Cc2cc(OC)c3c(c2)OCCO3)s1 | 41.4
98 | O=C(NCC1CCC1)c1ccc(-n2ccnc2)nn1 | -15
99 | Fc1cccc(CN2CCOC3(COCCN(CC4CC4)C3)C2)c1 (stereo not drawn) | 81
100 | COc1ccc(C(C)Nc2ncc(C(N)=O)cc2Cl)cc1F (stereo not drawn) | -138
101 | Clc1ccc(CN2CCCCC2Cn2cncn2)c2ncccc12 (stereo not drawn) | 40.65
102 | CC(C)(C(=O)NCC1CCN(Cc2ccccn2)C1)c1ccccc1 (stereo not drawn) | 49.2
103 | CN(CCCOc1ccccc1Cl)C(=O)CN1C(=O)CCNC1=O | -44.2
104 | CCN(Cc1cccc2c1OCO2)C(=O)NC1CC1 | 36.4
105 | CCN(CC)C(=O)c1cccc(Cn2nc(C)cc2C)c1 | 10.5
106 | O=S1(=O)NCC2(CCN(Cc3ccncc3)CC2)Oc2ncccc21 | 44.1
107 | Cc1cccc(C)c1NC(=O)c1cc(S(N)(=O)=O)c(C)o1 | 52.7
108 | CS(=O)(=O)c1cccc(C(N)c2ccc(Cl)cc2)c1 (stereo not drawn) | -53.2
